# Assay results from PubChem BioAssay (NCATS).
# Results filed as inconclusive are left out. Where a call stands in place of a potency, no number is given. Calls of active or inactive are those of the source. Unless noted, calls follow the shape of the dose curve; as a rule, active = well fitted curve in the direction sought with a large enough effect; inconclusive = small, poorly fitted or top-dose-only effect, or another doubt; inactive = no such curve, though single readings can be large; an effect the other way counts as inactive or inconclusive.
# Tests used:
# [1] = NCATS anti-infectives library activity on HEK293 viability as a counter-qHTS vs the C. elegans viability qHTS (AID 1745854)
# Summary of the method: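 Cytotoxicity counter-screen to a worm viability qHTS: CellTiter-Glo luminescence read 10 min after reagent addition. Compounds (final up to 41.7 uM, a 1:5 dilution series) incubated 24 hr at 37C with 1,500 HEK293 cells per well; digitonin control.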
# [2] = NCATS anti-infectives library activity on the primary C. elegans qHTS viability assay (AID 1745855; calls by dose curve; also: potency is read from the fitted curve at half-maximal effect)
# Summary of the method: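 GFP read-out by 488 nm laser cytometry at day 0, 3 and 7, gated on object perimeter, area and peak intensity, scored viability of PE254-GFP-FLuc worms exposed to compound in S medium with bacterial capsules at 21 °C.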
# [3] = Viability counterscreen for antagonist of constitutive androstane receptor (CAR) against the NCATS DSHEA and TCM libraries (AID 1794837);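 also: compound exposure lasted 24 h before viability reading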
# Summary of the method: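 HepG2-CYP2B6-hCAR cells (2,500/well) were allowed to attach for 5 h, then exposed to compounds with 48 uM CITCO for 24 h at 37C. Viability was read by CellTiter-Fluor fluorescence after 1 h.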
# [4] = Viability counterscreen for agonist of constitutive androstane receptor (CAR) against the NCATS DSHEA and TCM libraries (AID 1794838)
# Summary of the method: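 HepG2-CYP2B6-hCAR cells (2,500/well) attached 5 h, then got compounds plus 0.75 uM PK11195 final. After 24 h at 37C, viability read by CellTiter-Fluor fluorescence (Ex/Em 405/540 nm).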
# [5] = biological target: Nuclear receptor subfamily 1 group I member 3 (Homo sapiens) (UniProt Q14994); experiment: Primary qHTS for agonist of constitutive androstane receptor (CAR) against the NCATS DSHEA and TCM libraries (AID 1794839);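 also: HepG2 cells expressing human CAR with a CYP2B6 reporter plus PK11195 antagonist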
# Summary of the method: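 HepG2-CYP2B6-hCAR cells (2,500/well) were attached for 5 h, then treated for 24 h at 37 °C with compounds plus 0.75 µM PK11195. Luciferase luminescence (ONE-Glo) was read, with CellTiter-Fluor viability (Ex/Em 405/540 nm).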
# [6] = HepG2 viability counterscreen (readout 1: protease activity) against the NCATS DSHEA and TCM libraries (AID 1794841);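 also: cells exposed to compounds for about 24 h before the protease read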
# Summary of the method: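 HepG2 cells (1,000 cells/well) attached ~4 h, then treated ~24 h at 37C with substances. Protease activity read by GF-AFC (25 uM final, 30 min, Ex/Em 380/510 nm); ATP content then by CellTiter-Glo luminescence.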
# [7] = biological target: Cytochrome P450 3A4 (Homo sapiens) (UniProt P08684); experiment: qHTS for inhibitors of CYP3A4 against the NCATS DSHEA and TCM libraries (AID 1919971);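 also: inhibition lowers luminescence from luciferin made by CYP3A4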
# Summary of the method: (§1)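 Each CYP isoform and its pro-luciferin substrate, at isoform-specific final concentrations, were preincubated 15 min at RT with substances. NADPH regeneration solution (1x) started a 30-45 min reaction, and P450-Glo luminescence was read.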
# [8] = biological target: Cytochrome P450 2D6 (Homo sapiens) (UniProt P10635); experiment: qHTS for inhibitors of CYP2D6 against the NCATS DSHEA and TCM libraries (AID 1919972)
# Summary of the method: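 CYP2D6 enzyme with pro-luciferin substrate in manufacturer buffer (typically 100 mM KPO4), preincubated 15 min RT with substances (most at 19.5 nM upward); NADPH regeneration system (1x) started 30–45 min RT reaction; P450-Glo luminescence read after 30 min; quinidine as intraplate control.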
# [9] = biological target: Cytochrome P450 2C9 (Homo sapiens) (UniProt P11712); experiment: qHTS for inhibitors of CYP2C9 against the NCATS DSHEA and TCM libraries (AID 1919973); also: potency is read from the fitted curve at half-maximal effect
# Summary of the method: as §1
# [10] = KB-3-1 P-gp reporter qHTS against the NCATS DSHEA and TCM libraries (AID 1919975)
# Summary of the method: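 Parental KB-3-1 human cervical adenocarcinoma cells (500 cells/well, DMEM + 10% FBS) were treated with substances for ~72 h at 37C; viability was read by CellTiter-Glo luminescence.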
# [11] = biological target: Cytochrome P450 1A2 (Homo sapiens) (UniProt P05177); experiment: qHTS for inhibitors of CYPIA2 against the NCATS DSHEA and TCM libraries (AID 1919976); also: series mostly up to about 37 µM
# Summary of the method: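 Reaction started with 1x NADPH regeneration solution and run 30-45 min, room temperature, protected from light, after compounds sat 15 min with CYP1A2 and pro-luciferin substrate. P450-Glo detection gave luminescence; furafylline served as control.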
# [12] = qHTS Counterscreen for compound interference against the NCATS DSHEA and TCM libraries (AID 1919978); conditions: firefly luciferase detection reagent interference, luminescence
# Summary of the method: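 D-luciferin (1 uM final) or 100 mM potassium phosphate buffer alone was preincubated 15 min at RT with compounds (19.5 nM to 39.8 uM final). Luciferin detection reagent was then added and luminescence read after 30 min at RT.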
# [13] = Dual reporter qHTS for agonist of Pregnane X Receptor (hPXR) against the NCATS DSHEA and TCM libraries: Fluorescence readout (AID 1920058)
# Summary of the method: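 Viability readout (CellTiter-Fluor, 405/540 nm, 1 h) from agonist-mode PXR dual reporter in hPXR-Luc HepG2 cells. Substances ~24 h, 37 °C, 5% CO2; rifampicin reference, tetraoctyl ammonium bromide cytotoxic control.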
# [14] = biological target: Nuclear receptor subfamily 1 group I member 2 (Homo sapiens) (UniProt O75469); experiment: Dual reporter qHTS for agonist of Pregnane X Receptor (hPXR) against the NCATS DSHEA and TCM libraries: Luminescence readout (AID 1920059)
# Summary of the method: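 hPXR-LucHepG2 cells in phenol red-free DMEM with 5% charcoal-stripped FBS, 2000 cells/well, attached 5 h, then exposed 24 h at 37C to compounds; rifampicin as positive agonist control (2.8 nM–92 uM). Luciferase luminescence read.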
# [15] = biological target: Nuclear receptor subfamily 1 group I member 2 (Homo sapiens) (UniProt O75469); experiment: Dual reporter qHTS for antagonist of Pregnane X Receptor (hPXR) against the NCATS DSHEA and TCM libraries: Luminescence Readout (AID 1920060);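 also: HepG2 cells carrying hPXR luciferase reporter stimulated with rifampicin at 2 µM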
# Summary of the method: (§2)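 hPXR-Luc HepG2 cells exposed 24 h at 37 C to compounds with 2 uM rifampicin in antagonist mode; luciferase luminescence measured by ONE-Glo, with CellTiter-Fluor viability read beforehand.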
# [16] = Dual reporter qHTS for antagonist of Pregnane X Receptor (hPXR) against the NCATS DSHEA and TCM libraries: Fluorescence Readout (AID 1920061)
# Summary of the method: as §2
# [17] = biological target: Glutathione peroxidase 1 (Homo sapiens) (UniProt P07203); experiment: Primary qHTS Assay for Inhibitors of Recombinant Selenoprotein Glutathione Peroxidase 1 (GPX1) (AID 1845191); also: nearly all actives have a fitted effect of over 65% in size
# Summary of the method: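 GPX1 10 nM, GR 100 nM, GSH 1 mM, NADPH 0.5 mM, CHP 0.5 mM (final). 30-min cpd preincubation, RT. Ex340/Em450 read t=0, t=15 min.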
# [18] = biological target: Phospholipid hydroperoxide glutathione peroxidase GPX4 (Homo sapiens) (UniProt P36969); experiment: Primary qHTS Assay for Inhibitors of Recombinant Selenoprotein Glutathione Peroxidase 4 (GPX4) (AID 1845192); also: nearly all actives have a fitted effect of over 65% in size; also: potency is read from the fitted curve at half-maximal effect
# Summary of the method: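 qHTS, GR-coupled: GPX4 200 nM + cpd 30 min RT → GSH 1 mM, NADPH 0.5 mM, GR 100 nM → CHP 0.5 mM start; fluor 340/450 at t0 and t15 min; no-enzyme wells as control.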
# [19] = qHTS drug screen for cell cycle checkpoint inhibitors in PARPi-resistant BRCA-mutant ovarian cancer cell lines. (AID 1963452; calls by dose curve); conditions: PEO1/OlaR viability, CellTiter-Glo luminescence, 96 h, stronger effect = lower value
# Summary of the method: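 PEO1, PEO4 and PEO1/OlaR ovarian cancer cells, 600 per well, exposed 96 h at 37C to a dilution series. Viability read by CellTiter-Glo luminescence, normalized to DMSO and empty wells; activity summarized as Z-AUC.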
# Sequence of Phospholipid hydroperoxide glutathione peroxidase GPX4 (Homo sapiens) (P36969 whole entry, looked up): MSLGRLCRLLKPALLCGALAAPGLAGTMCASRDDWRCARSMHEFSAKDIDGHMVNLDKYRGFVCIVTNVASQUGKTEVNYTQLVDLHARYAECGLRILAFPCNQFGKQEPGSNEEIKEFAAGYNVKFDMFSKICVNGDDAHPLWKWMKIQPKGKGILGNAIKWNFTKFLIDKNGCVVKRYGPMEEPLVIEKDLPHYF
# Sequence of Glutathione peroxidase 1 (Homo sapiens) (P07203 whole entry, looked up): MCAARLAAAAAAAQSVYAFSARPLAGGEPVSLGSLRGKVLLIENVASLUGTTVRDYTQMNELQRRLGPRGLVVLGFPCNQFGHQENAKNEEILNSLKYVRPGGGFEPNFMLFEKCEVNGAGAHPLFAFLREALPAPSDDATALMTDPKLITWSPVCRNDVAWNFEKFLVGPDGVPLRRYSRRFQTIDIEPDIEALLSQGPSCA
# Sequence of Nuclear receptor subfamily 1 group I member 2 (Homo sapiens) (O75469 whole entry, looked up): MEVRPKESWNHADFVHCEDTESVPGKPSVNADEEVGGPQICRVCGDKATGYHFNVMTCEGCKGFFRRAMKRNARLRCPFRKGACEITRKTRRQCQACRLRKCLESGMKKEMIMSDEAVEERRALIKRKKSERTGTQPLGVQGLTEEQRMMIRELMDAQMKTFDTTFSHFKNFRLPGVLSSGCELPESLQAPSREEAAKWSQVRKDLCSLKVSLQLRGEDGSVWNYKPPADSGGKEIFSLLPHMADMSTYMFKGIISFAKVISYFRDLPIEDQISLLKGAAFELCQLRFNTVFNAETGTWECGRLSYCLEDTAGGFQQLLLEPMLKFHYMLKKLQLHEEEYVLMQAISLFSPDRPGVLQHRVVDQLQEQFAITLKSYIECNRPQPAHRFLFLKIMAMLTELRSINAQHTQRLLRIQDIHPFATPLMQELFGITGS
# Sequence of Cytochrome P450 3A4 (Homo sapiens) (P08684 whole entry, looked up, canonical isoform): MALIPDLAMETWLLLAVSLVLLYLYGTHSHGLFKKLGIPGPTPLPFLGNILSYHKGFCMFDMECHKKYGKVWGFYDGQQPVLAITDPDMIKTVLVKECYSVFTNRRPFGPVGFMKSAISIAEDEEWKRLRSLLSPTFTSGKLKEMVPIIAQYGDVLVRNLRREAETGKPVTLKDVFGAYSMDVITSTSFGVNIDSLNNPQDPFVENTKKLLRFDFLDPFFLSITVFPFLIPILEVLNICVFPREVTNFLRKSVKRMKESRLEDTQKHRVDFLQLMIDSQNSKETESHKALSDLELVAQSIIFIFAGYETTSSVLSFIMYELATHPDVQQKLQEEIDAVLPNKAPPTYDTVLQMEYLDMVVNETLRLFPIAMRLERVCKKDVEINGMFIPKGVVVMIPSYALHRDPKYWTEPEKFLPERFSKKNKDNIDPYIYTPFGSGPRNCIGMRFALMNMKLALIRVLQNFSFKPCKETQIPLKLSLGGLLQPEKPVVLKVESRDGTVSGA
# Sequence of Nuclear receptor subfamily 1 group I member 3 (Homo sapiens) (Q14994 whole entry, looked up): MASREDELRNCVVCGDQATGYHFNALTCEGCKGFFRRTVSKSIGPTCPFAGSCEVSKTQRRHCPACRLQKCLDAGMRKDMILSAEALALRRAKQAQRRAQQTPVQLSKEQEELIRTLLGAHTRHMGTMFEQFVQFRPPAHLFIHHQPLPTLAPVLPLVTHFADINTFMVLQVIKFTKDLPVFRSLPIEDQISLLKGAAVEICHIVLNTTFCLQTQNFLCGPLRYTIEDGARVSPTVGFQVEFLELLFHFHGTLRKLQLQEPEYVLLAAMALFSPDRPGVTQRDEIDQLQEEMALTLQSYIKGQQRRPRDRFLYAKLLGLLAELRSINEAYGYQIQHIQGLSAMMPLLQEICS
# Sequence of Cytochrome P450 2C9 (Homo sapiens) (P11712 whole entry, looked up): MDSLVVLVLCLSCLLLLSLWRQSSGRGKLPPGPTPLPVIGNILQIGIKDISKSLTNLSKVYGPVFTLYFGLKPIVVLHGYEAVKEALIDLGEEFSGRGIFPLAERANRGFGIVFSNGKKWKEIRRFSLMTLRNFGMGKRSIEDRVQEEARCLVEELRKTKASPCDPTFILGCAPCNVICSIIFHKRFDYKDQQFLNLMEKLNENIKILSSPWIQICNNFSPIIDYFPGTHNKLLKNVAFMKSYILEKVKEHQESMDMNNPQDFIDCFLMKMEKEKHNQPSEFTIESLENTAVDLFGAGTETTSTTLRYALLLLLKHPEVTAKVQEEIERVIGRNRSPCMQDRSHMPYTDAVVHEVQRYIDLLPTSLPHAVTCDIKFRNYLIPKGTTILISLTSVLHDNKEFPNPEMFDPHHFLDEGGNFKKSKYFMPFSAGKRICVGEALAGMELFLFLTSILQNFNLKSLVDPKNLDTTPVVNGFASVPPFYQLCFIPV
# Sequence of Cytochrome P450 1A2 (Homo sapiens) (P05177 whole entry, looked up): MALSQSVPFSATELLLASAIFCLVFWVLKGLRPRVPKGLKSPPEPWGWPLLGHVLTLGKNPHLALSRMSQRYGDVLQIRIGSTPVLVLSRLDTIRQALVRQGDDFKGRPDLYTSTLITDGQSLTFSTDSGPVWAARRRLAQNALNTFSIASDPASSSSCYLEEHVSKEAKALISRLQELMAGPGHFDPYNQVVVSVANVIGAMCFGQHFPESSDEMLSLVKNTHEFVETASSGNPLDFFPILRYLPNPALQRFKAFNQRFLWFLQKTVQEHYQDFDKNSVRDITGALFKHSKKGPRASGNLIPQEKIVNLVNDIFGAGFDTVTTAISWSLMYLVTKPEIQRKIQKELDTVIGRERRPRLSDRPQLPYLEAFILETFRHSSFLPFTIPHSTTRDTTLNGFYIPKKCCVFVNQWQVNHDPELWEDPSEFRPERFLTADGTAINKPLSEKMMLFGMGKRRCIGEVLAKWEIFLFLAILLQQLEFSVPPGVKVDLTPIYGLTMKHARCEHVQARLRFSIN
# Sequence of Cytochrome P450 2D6 (Homo sapiens) (P10635 whole entry, looked up): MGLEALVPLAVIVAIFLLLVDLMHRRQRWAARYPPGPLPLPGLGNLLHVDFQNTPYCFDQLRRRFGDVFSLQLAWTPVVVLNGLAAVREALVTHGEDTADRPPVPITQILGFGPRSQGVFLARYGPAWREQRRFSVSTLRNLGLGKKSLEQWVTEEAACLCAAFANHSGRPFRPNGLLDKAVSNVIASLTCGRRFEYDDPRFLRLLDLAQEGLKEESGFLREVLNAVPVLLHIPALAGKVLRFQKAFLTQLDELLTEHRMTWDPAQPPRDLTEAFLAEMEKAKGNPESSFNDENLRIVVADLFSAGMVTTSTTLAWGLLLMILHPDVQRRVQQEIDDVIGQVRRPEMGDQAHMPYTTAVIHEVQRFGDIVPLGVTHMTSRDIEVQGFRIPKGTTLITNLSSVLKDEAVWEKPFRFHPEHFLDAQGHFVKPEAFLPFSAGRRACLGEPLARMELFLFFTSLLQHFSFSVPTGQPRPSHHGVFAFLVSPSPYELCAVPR
smiles,measurement,setting,value
O=c1cc(-c2ccc(O)c(-c3c(O)cc(O)c4c(=O)cc(-c5ccc(O)cc5)oc34)c2)oc2cc(O)cc(O)c12,Potency,[1],inactive
same,Potency,[2],inactive
Cc1cccc(C)c1N(CC(=O)Nc1ccc(-c2ncon2)cc1)C(=O)C1CCS(=O)(=O)CC1,Potency,[1],inactive
same,Potency,[2],inactive
CC(C)[C@H](NC(=O)OCc1ccccc1)C(=O)N[C@@H](C)C(=O)N[C@@H](CC(=O)O)C(=O)CF,Potency,[1],inactive
same,Potency,[2],inactive
O=C(/C=C/c1ccc(O)c(O)c1)O[C@H]1[C@H](O)C[C@](O)(C(=O)O)C[C@H]1OC(=O)/C=C/c1ccc(O)c(O)c1,Potency,[1],inactive
same,outcome,[3],inactive
same,outcome,[4],inactive
same,Potency,[5],inactive
same,outcome,[6],inactive
same,Potency,[7],inactive
same,Potency,[8],inactive
same,Potency,[9],15.8 µM (active)
same,outcome,[10],inactive
same,Potency,[11],inactive
same,max response,[12],-1.54% (inactive)
same,outcome,[13],inactive
same,Potency,[14],inactive
same,outcome,[15],inactive
same,outcome,[16],inactive
Cn1c(=O)cc(N2CCC[C@@H](N)C2)n(Cc2ccccc2C#N)c1=O,Potency,[2],inactive
same,Potency,[17],inactive
same,Potency,[18],inactive
O=C(NO)c1cccc(C(=O)NCCc2ccccc2)c1,Potency,[2],inactive
C[C@H]1[C@H](OC(=O)CCC(=O)O)O[C@@H]2O[C@@]3(C)CC[C@H]4[C@H](C)CC[C@@H]1[C@@]24OO3,Potency,[1],inactive
same,Potency,[17],inactive
same,Potency,[18],inactive
COC(=O)N[C@H](C(=O)N1CC2(CC2)C[C@H]1c1ncc(-c2ccc3c(c2)C(F)(F)c2cc(-c4ccc5nc([C@@H]6[C@H]7CC[C@H](C7)N6C(=O)[C@@H](NC(=O)OC)C(C)C)[nH]c5c4)ccc2-3)[nH]1)C(C)C,Potency,[1],inactive
same,Potency,[17],inactive
same,Potency,[18],3.55 µM (active)
NC(=O)[C@@H]1CC[C@@H]2CN1C(=O)N2OS(=O)(=O)O,Potency,[1],inactive
same,Potency,[17],inactive
same,Potency,[18],inactive
O=C1CCC[C@@H]2[C@@H]3CCC[N@+]4([O-])CCC[C@H](CN12)[C@H]34,Potency,[1],inactive
same,Potency,[17],inactive
same,Potency,[18],inactive
same,Z-AUC,[19],1.48 (inactive)
same,Z-AUC,[19]; measured here: PEO1 parental Z-AUC,0.635
same,Z-AUC,[19]; measured here: PEO4 Z-AUC,0.881
Cc1cc(/C=C/C#N)cc(C)c1Nc1ccnc(Nc2ccc(C#N)cc2)n1,Potency,[2],16.3 µM (active)
same,Potency,[17],inactive
same,Potency,[18],inactive
O=C(O)[C@H]1C2CCC(CC2)[C@@H]1Nc1nc(-c2c[nH]c3ncc(F)cc23)ncc1F,Potency,[2],inactive
